The experiment concerns Leishmania donovani. In words: Leishmania intramacrophage assay. In kind it is functional, organism-based. On the set-up: scale not given: in the data most compounds retested in dose-response had high values.

The campaign covered roughly 69,000 compounds. About 1,000 (1.4%) showed an effect of 50% or more. The sample holds strong results, similar compounds and a random draw of the others, so the mix is not that of the screen.

Regarding `CN(C)C(=O)COC[C@@H]1CC[C@H]2[C@H](CCN2c2ncccn2)O1.O=C(O)C(F)(F)F`, where the note is “30.3 µM, […]”, the “Percent Effect” value was determined as 37.88%.

For `COc1ccc(C[C@H]2CN(C(=O)c3cc(C)no3)CC[C@H]2OC)cc1`, the “Percent Effect” value (30.3 µM, […]) turned out to be 7.467%.

Consider `O=C(O)C(F)(F)F.O=C(c1cccc(Cl)c1)N1CC[C@H]2[C@H]1CCN2CC1CC1`, for which, for the setting “30.3 µM, […]”, the “Percent Effect” value turned out to be 23.02%.

`COc1ccc(CC(=O)N2CCC[C@@H](N)[C@@H]2c2ccccc2F)cc1.Cl`: the “Percent Effect” value (30.3 µM, […]) is 50.59%.

`O=C(c1ccc(=O)[nH]n1)N1CCNCC1c1ccccc1` (configuration not stated): the “Percent Effect” value (30.3 µM, […]) is recorded as -5.209%.

Consider `CNC(=O)[C@@]12CCO[C@@H]1CCN(S(=O)(=O)c1cccnc1)C2.O=C(O)C(F)(F)F`, for which the “Percent Effect” value (30 µM, 30.03 µM) came out at -13.7%.

In the case of `COCC1c2c(cnn2C)CCN1C(=O)c1cscn1.O=C(O)C(F)(F)F` (configuration not stated), the “Percent Effect” value (30.3 µM, […]) came out at 23.63%.

In the case of `COc1cccc(CN2CCCC3(CCN(C(=O)c4ccco4)C3)C2)c1` (configuration not stated), for the setting “30 µM, 30.03 µM”, the “Percent Effect” value was 53.43%.

As to `Cc1ccccc1OCn1ccc(C(=O)NCCN2CCOCC2)n1`, the “Percent Effect” value (30.3 µM, […]) is reported as -13.65%.

For the molecule `Cc1c(-c2c(-c3ccccc3)ncn2[C@H](CO)C(=O)O)cnn1C`, the “Percent Effect” value (30.3 µM, […]) was found to be 25.35%.

With `COC(=O)C(C)N1CCCc2cc(OC)ccc2C1` (configuration not stated), for the setting “30.3 µM, […]”, the “Percent Effect” value was determined as 8.236%.

In the case of `Cc1cnc(CN2CCN(c3nc(C)cs3)C(C)C2)cn1` (configuration not stated), the “Percent Effect” value (30.3 µM, […]) was found to be -40.38%.

Turning to `CCOc1ccccc1NC(=O)CN(C)Cc1ccccc1Cl`, under “30.3 µM, […]”, the “Percent Effect” value stood at 52.93%.

In the case of `Cc1noc(C)c1CN1CCOCC12CCN(c1ncccn1)CC2.O=C(O)C(F)(F)F`, the “Percent Effect” value (30.3 µM, […]) is 49.21%.

For `CC(=O)c1cccc(OCCCC(=O)N(C)Cc2cnn(C)c2)c1`, under “30.3 µM, […]”, the “Percent Effect” value is given as -2.967%.

`CN1CCCC1(CCCc1cccnc1)C(=O)NCc1nccn1C` (configuration not stated): for the setting “30.3 µM, […]”, the “Percent Effect” value is on record as 27.11%.

`Cc1cc(=O)[nH]c(-n2nc(C)c(CCC(=O)Nc3nc(C)cs3)c2C)n1`: the “Percent Effect” value (30.3 µM, […]) is reported as 59.04%.

Consider `CC(=O)Nc1nc(C(=O)N2CCCC2c2noc(C(C)C)n2)cs1` (configuration not stated), for which the “Percent Effect” value (30.3 µM, […]) is on record as -12.95%.

As to `CCCS(=O)(=O)CC(=O)N1CCN(CC2CC2)c2ccccc21`, the “Percent Effect” value (30.3 µM, […]) is 3.775%.

Regarding `Cc1cc(N2CCC(NCCOc3ccccc3)CC2)nc(C)n1`, the “Percent Effect” value (30.3 µM, […]) is 53.39%.

As for `Cc1n[nH]c(SCCNC2CCN(c3nc4ccccc4s3)CC2)n1`, under “30.3 µM, […]”, the “Percent Effect” value was 6.253%.

For the molecule `Cc1nc(S(=O)(=O)CCn2cccn2)n(C2CCCCC2)c1C`, the “Percent Effect” value (30.3 µM, […]) is recorded as 21.76%.

As for `NC(=O)C1CCN(S(=O)(=O)c2cnn(-c3ccccc3)c2)C1` (configuration not stated), the “Percent Effect” value (30.3 µM, […]) amounted to 30.89%.

Take `CCOc1cc(C(=O)N2CCN(CC)CC2)cc2occc12`: for the setting “30.3 µM, […]”, the “Percent Effect” value is recorded as -20.1%.

Turning to `CCCc1cc(C(=O)N2CCOC(c3nc(-c4cccs4)no3)C2)no1` (configuration not stated), the “Percent Effect” value (30 µM, 30.03 µM) worked out at 23.21%.

As for `CCc1cc(NCCCc2nc(C)no2)nc(-c2ccncc2)n1`, the “Percent Effect” value (30.3 µM, […]) is on record as -6.6%.

`Cc1cc(N2CCC(N(C)C(=O)c3ccccc3)CC2)nc(C)n1`: under “30 µM, 30.03 µM”, the “Percent Effect” value is recorded as 62.61%.

As for `FC1(F)CCN(Cc2ccncc2)CC12CCN(c1cccnc1)C2.O=C(O)C(F)(F)F.O=C(O)C(F)(F)F.O=C(O)C(F)(F)F` (configuration not stated), for the setting “30.3 µM, […]”, the “Percent Effect” value is recorded as 38.61%.

Regarding `CC(C)CSCCN1CCCN(S(C)(=O)=O)CC1`, the “Percent Effect” value (30.3 µM, […]) was 6.004%.

Consider `O=C1NCC(C(=O)N(Cc2cccc(Br)c2)C2CC2)N1` (configuration not stated), for which the “Percent Effect” value (30.3 µM, […]) came out at -2.381%.

For the molecule `CCN(CC)C(=O)c1nnn(Cc2ccccc2)c1OC`, the “Percent Effect” value (30 µM, 30.03 µM) amounted to -25.11%.

As to `Cc1cc(C(=O)NC2CC(=O)N(C(C)C)C2=O)c(C)n1C(C)C` (configuration not stated), the “Percent Effect” value (30.3 µM, […]) was 19.34%.

For `Cn1cc(CN2CCC[C@]3(C[C@H](Oc4ncccc4F)CO3)C2)cn1.O=C(O)C(F)(F)F.O=C(O)C(F)(F)F`, the “Percent Effect” value (30.3 µM, […]) is given as 42.35%.

On to `Cc1cnn(CC(=O)N2CCC(c3ccn4nccc4n3)CC2)c1`, for which, for the setting “30.3 µM, […]”, the “Percent Effect” value is reported as -6.355%.

With `Cc1[nH]c2c(F)cccc2c1CC(=O)N1CCCC(N)CC1` (configuration not stated), the “Percent Effect” value (30.3 µM, […]) is on record as -7.725%.

Turning to `COc1ccccc1N1CC(NC(=O)c2cc(C(C)C)nn2C)CC1=O` (configuration not stated), the “Percent Effect” value (30.3 µM, […]) came out at 57.19%.

Take `Cc1cccc(CN2CCc3ncnc(N4CCN(C)CC4)c3CC2)n1.O=C(O)C(F)(F)F.O=C(O)C(F)(F)F`: the “Percent Effect” value (30.3 µM, […]) was found to be 55.42%.

In the case of `CN(C)c1ccnc(N2CCC(NCCOc3ccccc3)CC2)n1`, the “Percent Effect” value (30.3 µM, […]) amounted to 79.37%.

Turning to `O=C(NCCOc1ccc2c(c1)OCO2)C1CC(=O)N(CC2CC2)C1` (configuration not stated), the “Percent Effect” value (30 µM, 30.03 µM) turned out to be 11.04%.

Consider `CCOc1ccc(C(C)Nc2ncnc3c2CCNC3)cc1OCC` (configuration not stated), for which the “Percent Effect” value (30.3 µM, […]) was 19.33%.

For `CN(C)C(=O)CC1CC2(CCN(CC3CC3)CC2)Oc2ccccc21.O=C(O)C(F)(F)F` (configuration not stated), the “Percent Effect” value (30.3 µM, […]) is on record as 9.368%.

On to `Cc1cc(NCc2ccc(S(N)(=O)=O)cc2)nc(C)n1`, for which the “Percent Effect” value (30.3 µM, […]) was 22.51%.

On to `COCc1ncc(CN2CC[C@@](C)(O)[C@@H](Cc3ccccc3)C2)cn1`, for which the “Percent Effect” value (30.3 µM, […]) is 11.16%.

Turning to `CCCN(CC)C(=O)c1cc(Cn2c(C)nc3ccccc32)[nH]n1`, the “Percent Effect” value (30.3 µM, […]) was 56.73%.

As to `Cc1nnc([C@@]23CCO[C@@H]2CCN(S(=O)(=O)c2cccnc2)C3)o1`, the “Percent Effect” value (30.3 µM, […]) came to 17.24%.

For the molecule `Nc1nc(CCCNC(=O)c2ccc(C3CCCNC3)cc2)cs1` (configuration not stated), the “Percent Effect” value (30.3 µM, […]) is reported as 19.48%.

On to `O=C(c1nc(N2CCCC2)ncc1Cl)N1CCN(Cc2ccsc2)CC1`, for which, where the note is “30.3 µM, […]”, the “Percent Effect” value turned out to be 1.991%.

Turning to `CCc1nnc(CNC2CCN(c3ncnc4c(C)csc34)CC2)s1`, the “Percent Effect” value (30.3 µM, […]) is given as 52.55%.

For the molecule `O=C(c1cccnc1)N1CCC2(CC1)CCN(Cc1ccccn1)C2=O`, the “Percent Effect” value (30.3 µM, […]) is 28.38%.

Consider `CCOC(=O)CNC(=O)c1cc2n(n1)CCCO2`, for which the “Percent Effect” value (30.3 µM, […]) amounted to 10.49%.

As to `Cc1nc(C2CCCNC2)cc(N(C)CCc2ccccc2)n1` (configuration not stated), under “30.3 µM, […]”, the “Percent Effect” value was determined as 66.58%.

`CC(C)Nc1nc2c(cc1C(=O)NCC1CC1)CCNCC2.O=C(O)C(F)(F)F.O=C(O)C(F)(F)F`: the “Percent Effect” value (30 µM, 30.03 µM) is given as 30.72%.

The values above are taken from ChEMBL document CHEMBL3988442, “University of Dundee, Small-Polar-MMV Screening Library” (2021).
